Shiga toxin inh: A qHTS for Small Molecule Inhibitors of Shiga Toxin; Vero cells, Shiga toxin protein synthesis inhibition reporter; inhibition, % at 38.7 µM; hit rate 9.2% among 290,000; in the data active = inhibition mostly above about 28%, no sharp cut-off; inactive = mostly below about 43%; note: 0% is about no effect
AMA1-RON2 inh: qHTS for Inhibitors of AMA1-RON; Towards Development of Antimalarial Drug Lead: Primary Screen | AID 720542, 2013 | Plasmodium falciparum AMA1 (3D7) - RON2 peptide interaction | hit rate 0.2% among 360,000 | AlphaScreen AMA1-biotinylated RON2 peptide binding | Potency, µM (series often up to 58.2 µM), inactives show at the highest dose activity change, negative = inhibition, most hits filed as inhibitors; active = well fitted inhibition curve with a large enough effect; inconclusive = small, poorly fitted or top-dose-only effect; inactive = no such curve, though single readings can be large or run the other way;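 note: potency is the fitted concentration of half-maximal effect; 0% = vehicle wells and -100% = peptide control; nearly all actives have a fitted effect of over 45% in size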
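AMA1 (3D7) with his tag at 25 nM final met compounds first, then biotinylated RON2 peptide at 25 nM; detection used donor plus acceptor beads, 10 µg/mL apiece, read by AlphaScreen after 30 min at room temperature.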
MARV entry inh: qHTS for inhibitors of binding or entry into cells for Marburg Virus | Marburg virus pseudotyped entry inhibition, cell reporter | Potency, µM (doses to about 37.8 µM), inactives show top-dose activity change, negative = inhibition, actives largely listed as inhibitors | hit rate 1.8% among 300,000; calls by dose curve; tested in HEK293 cells; note: potency is the fitted concentration of half-maximal effect; % is set by controls: 0 for no effect and ±100 for the full control effect
LASV entry inh: qHTS for Inhibitors of binding or entry into cells for Lassa Virus. AID 540256, 2011. Potency, µM (series often up to 37.9 µM), for the others: top-dose activity change, negative = inhibition, actives largely listed as inhibitors. hit rate 1.2% among 300,000. Lassa virus pseudotype entry inhibition, cell reporter; calls by dose curve; tested in HEK293 cells; note: potency is the fitted concentration of half-maximal effect; % is set by controls: 0 for no effect and ±100 for the full control effect; nearly all actives have a fitted effect of over 50% in size
CHX counter: Cycloheximide Counterscreen for Small Molecule Inhibitors of Shiga Toxin; cell reporter, cycloheximide protein synthesis inhibition counterscreen; max response, %; hit rate 12% among 300,000; AID 2314, 2010; in the data active = max response mostly above about 13%, no sharp cut-off; inactive = mostly below about 14%; note: read at 38.3 µM for the half of the compounds with a filed dose; 0% is about no effect
* marks the source's active call; other numbers are inactive results; u = inconclusive; x = not tested or not shown; ! = a repeat was not active; [ ] = dose if it differs, or a comment. This excerpt belongs to a sample that is enriched for hits.

SMILES	Shiga toxin inh	AMA1-RON2 inh	MARV entry inh	LASV entry inh	CHX counter
O=C1c2ccccc2C(=O)c2[nH]c(=O)[nH]c21	3.9	-14.8%	u	10µM*	-1.8
Cc1cc2nccc(-c3ccccn3)n2n1	-5.3	-0.6%	1.7%	1.8%	-3.9
CCN(CC(=O)Nc1c(F)cccc1F)C(=O)CNC(=O)c1ccc(C)s1	65.2*	-6.0%	6.0%	-5.3%	51.2*
C=CCn1c(/N=C/c2ccc(N(C)C)cc2)nc2ccccc21	-2.3	-0.6%	u	6.1%	-2.3
Cc1c(Nc2ncnc3c2cnn3-c2ccccc2)c(=O)n(-c2ccccc2)n1C	17.8	-10.0%	-9.2%	0.6%	1.0
C/C(CC(=O)Nc1ccc(N(C)C)cc1)=N\NC(=O)c1ccc(Cl)cc1	31.9	35.2%	x	x	27.5*
Cc1ccc(S(=O)(=O)N2CCCCC2)cc1NC(=O)c1ccc2c(c1)OCO2	-6.2	-0.5%[2.32 µM]	-26.3%	-9.9%	-2.2
CCCc1ccc(-c2cc(C(=O)NC3=NCCS3)c3ccccc3n2)cc1	24.0*	40.3%	-24.5%	-23.1%	18.9*
COc1ccc2nc(N3C(=O)/C(=C/c4ccc(Cl)cc4)NC3=S)sc2c1	2.2	35.1%	3.8%	u	-1.7
Cc1cc2ccc3ccccc3c2cc1CN(C)C	59.7*	u	u	6.5%	33.2*
CCOc1ccccc1C(=O)N1CC(=O)Nc2ccc(Cl)cc2C1c1ccccc1 (stereo not given)	x	x	-17.7%[46.1 µM]	3.7%[46.1 µM]	x
Cc1oc(=O)c(NC(=O)c2ccccc2)cc1C(=O)c1ccccc1	100.8*	13.8%	2.4%	u	63.7*
Cc1cccc(NC(=S)NNC(=O)c2cccc([N+](=O)[O-])c2)c1	50.4*	44.4%	17.6%[46.1 µM]	11.7%	19.3*
CCCC(=O)Nc1nc2c(s1)CC(C(C)(C)C)CC2 (stereo not given)	x	x	20.4%[46.1 µM]	-3.2%[46.1 µM]	x
Cc1ccc2c(c1)N(C(=O)CCC(=O)NCCCN1CC(C)CC(C)C1)CCO2 (stereo not given)	-1.5	11.2%	x	x	-0.7
CCCc1ccc(C(=O)CCC(=O)O)cc1	64.6*	12.0%	4.3%	u	51.5*
C[C@H](NC(=O)CNC(=O)[C@@H](NC(=O)[C@H](Cc1ccccc1)NC(=O)CNC(=O)CNC[C@@H](N)Cc1ccccc1)[C@@H](C)O)C(=O)N[C@@H](CCCN=C(N)N)C(=O)N[C@@H](CCCCN)C(=O)N[C@@H](CO)C(=O)N[C@@H](C)C(=O)N[C@@H](CCCN=C(N)N)C(=O)N[C@@H](CCCCN)C(N)=O	-10.4	x	x	x	-2.4
Cc1oc(-c2ccccc2)cc1C(=O)Nc1ccccc1	19.5	-6.1%	-6.6%	0.8%	10.0
COc1cc(N=c2ssnc2Cl)c(OC)cc1Cl	-9.1	-20.4%	16.4µM*	u	-1.7
CC(C)NC(=O)N(C)C[C@H]1Oc2ccc(NC(=O)c3ccncc3)cc2C(=O)N([C@H](C)CO)C[C@@H]1C	x	7.9%	x	x	x
COc1ccc(/C=C/C(=O)Nc2nonc2NC(C)=O)cc1	17.9	-11.4%	u	2.4%	9.2
CCOC(=O)c1cc2ccc3ccccc3c2oc1=O	3.6	18.5%	x	x	2.5
O=C1[C@H]2[C@H]3[C@H](O)[C@H](O)C/C(=N\OC[C@@H](O)COCc4ccco4)[C@@H]3CC[C@H]2C(=O)N1C[C@@H]1CCCO1	x	x	3.6%[14.2 µM]	x	x
Clc1ccc(-c2nnc(-c3cccnc3)o2)cc1	55.5*	6.9%	-8.9%	6.0%	19.6*
CCCc1nc2oc3c(NCCCN(C)C)ncnc3c2c2c1CCCC2	-43.5	0.5%	u	u	-6.2
SMILES	Shiga toxin inh	AMA1-RON2 inh	MARV entry inh	LASV entry inh	CHX counter
Cc1ccccc1-c1nnn(Cc2cccc(S(=O)(=O)N3CCOCC3)c2)n1	x	15.9%	x	x	x
CN1C=Nc2c(ncn2C2CCC(CO)O2)C1O (stereo not given)	x	1.0%	x	x	x
O=C(Cc1cccs1)Nc1ccc(-c2nc3ccccc3[nH]2)cc1	131.4*	-8.4%	u	u	36.7*
Cc1ccc(-c2cc(C(=O)NC3=NCCS3)c3ccccc3n2)cc1C	44.2	0.4%[11.6 µM]	-51.7%	u	17.8*
O=C(CSCCO)Nc1ccc(C2CCCCC2)cc1	97.4*	-7.5%	21.4%	2.9%	48.3*
Cc1cccc(-n2nnnc2SCn2nnc3ccccc3c2=O)c1	53.2	6.6%	3.2%	1.7%	23.0*
O=C(/C=C/c1ccccc1O)c1ccccc1	x	-12.1%	14.0%[46.1 µM]	6.7%[46.1 µM]	x
O=C1CCC(O)CCN1CCSc1ccccc1 (stereo not given)	50.2*	-3.9%	x	x	33.6*
Cc1ccc2nc(C)/c(=N\O)c(C)nc2c1	86.4*	13.0%	2.5%	9.8%	23.0*
C#C[C@]1(OC(C)=O)CC[C@H]2[C@@H]3CCC4=CC(=O)CC[C@@H]4[C@H]3CC[C@@]21C	-5.0	x	x	x	6.0
CCOC(=O)c1ccccc1NC(=O)Cc1ccc(OC)c(S(=O)(=O)N2CCOCC2)c1	x	0.0%	u	0.0%[46.1 µM]	x
CC(C)(C)c1cc(CCC(=O)NCc2ccncc2)cc(C(C)(C)C)c1O	24.4	-2.5%	-1.6%	4.2%	19.5*
CCCN1CCN(C(=O)Cn2ncc3c4ccccc4n(Cc4cccc(Cl)c4)c3c2=O)CC1	x	x	-2.7%[46.1 µM]	12.8%[46.1 µM]	x
Cc1nc(SCC(=O)NNC(=O)c2ccc(F)cc2)c2ccccc2n1	x	76.2%	x	x	x
COc1ccc(N2CCN(C(c3cc(OC)ccc3OC)c3nnnn3Cc3ccco3)CC2)cc1 (stereo not given)	-3.4	u	10µM*!	u	-1.8
N#Cc1ccccc1OCC(=O)OCC(=O)NC1CC1	x	-5.0%	x	x	x
Cc1ccccc1Nc1nc(-c2sc(NC(=O)c3ccc([N+](=O)[O-])cc3)nc2C)cs1	38.9	x	-9.7%	x	15.9*
C/C(=C\C(=O)c1ccccc1)NNc1nc2ccccc2s1	110.2*	105.3%	-1.2%[46.1 µM]	22.8%	43.5*
O=C(/C(C=Nc1cc2c(oc1=O)CCCC2=O)=C(\O)c1ccccc1)c1ccccc1	125.2*	107.3%	-4.2%	4.5%	39.8*
O=C(CCc1ccccc1)N/N=C/c1cccc([N+](=O)[O-])c1	22.0	0.0%	x	x	9.6
CCCCC(=O)OCC(=O)c1[nH]c(C)c(C(C)=O)c1C	65.7*	-7.1%	x	x	38.6*
COc1ccc(S(=O)(=O)NCc2ccco2)cc1N(C)S(=O)(=O)c1ccccc1	51.4*	0.1%	-0.5%[46.1 µM]	-29.8%	33.5*
COc1cccc(-c2nnc(SCc3ccccn3)n2C)c1	74.8	-1.4%	24.4%[46.1 µM]	u	16.6*
CCCc1ccc(C(=O)NNc2cccc(C)c2)cc1	46.3*	-23.0%	3.98µM*	u	28.8*
O=C(NC1CCCCC1)C(c1ccnc2ccccc12)N1CCc2ccccc2C1 (stereo not given)	x	8.6%	x	x	x
CCC1CCc2sc(C(=O)N3CCCN(C)CC3)cc2C1 (stereo not given)	18.8	5.5%	u	-2.5%[46.1 µM]	23.0*
CC(C)NC(=O)NC(=O)COC(=O)c1ccc(F)cc1F	-4.1	-12.2%	16.5%	-3.7%	-1.3
Cc1ccc(OC(=O)N2CCOCC2)cc1	48.3*	-0.4%	u	11.2%	30.4*
